# PubChem BioAssay (Tox21)
# Inconclusive results are not listed. A call without a number means that no potency is given here. A number with no mark means an inactive call. The source made the active and inactive calls. The call rests on the fitted dose curve; in most records, active means well fitted curve in the direction sought with a large enough effect in the repeat runs; inconclusive means weak or mixed curves; inactive means no such curve, though single readings can be large; an effect the other way counts as inactive or inconclusive.
# What was measured:
# [1] = biological target: Cytochrome P450 2C9 (Homo sapiens) (UniProt P11712); assay: Cytochrome P450 Family 2 Subfamily C Member 9 (CYP2C9) small molecule antagonists: luciferase reporter qHTS assay (AID 1671198); further: nearly all actives have a fitted effect of over 50% in size; on activity change, negative = inhibition: series mostly up to about 120 µM
# Summary of the method: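 P450-Glo proluciferin substrate with CYP2C9 enzyme; 10 min RT preincubation, then NADPH regeneration 1 h at 37C; luciferin detection reagent 20 min RT, luminescence in relative luminescence units.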
# [2] = biological target: Cytochrome P450 1A2 (Homo sapiens) (UniProt P05177); assay: Cytochrome P450 Family 1 Subfamily A Member 2 (CYP1A2) small molecule antagonists: luciferase reporter qHTS assay (AID 1671199); further: nearly all actives have a fitted effect of over 50% in size; on activity change, negative = inhibition: series mostly up to about 120 µM
# Summary of the method: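 Human CYP1A2 activity measured with a P450-Glo proluciferin substrate; compounds in DMSO preincubated 10 min at room temperature with enzyme-substrate mix, then NADPH regeneration system added for 1 h. Luciferin detection reagent, 20 min, luminescence read.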
# [3] = biological target: Voltage-gated inwardly rectifying potassium channel KCNH2 (Homo sapiens) (UniProt Q12809); assay: Human Ether-a-go-go-Related Gene (hERG) channel small molecule antagonists: fluorescence cell-based qHTS assay (AID 1671200); further: nearly all actives have a fitted effect of over 50% in size;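 on activity change, negative = inhibition: hERG-expressing U2OS cells given a thallium stimulus after FluxOR II dye loading; series mostly up to about 77 µM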
# Summary of the method: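 Channel function was assessed by thallium flux. Cells seeded the previous day and kept at 37 C took up FluxOR II dye over 1 h in the dark at room temperature, then sat another 10 min before stimulation.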
# [4] = biological target: Cytochrome P450 3A4 (Homo sapiens) (UniProt P08684); assay: Cytochrome P450 Family 3 Subfamily A Member 4 (CYP3A4) small molecule antagonists: luciferase reporter qHTS assay (AID 1671201); further: nearly all actives have a fitted effect of over 50% in size; on activity change, negative = inhibition: series mostly up to about 120 µM
# Summary of the method: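 Compounds in DMSO were pin-transferred onto CYP3A4 enzyme-substrate mix and held 10 min at room temperature. NADPH regenerating solution started the reaction for 1 h; luciferin detection reagent stopped it, and luminescence was read after 20 min.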
# [5] = biological target: Cytochrome P450 2C19 (Homo sapiens) (UniProt P33261); assay: Cytochrome P450 Family 2 Subfamily C Member 19 (CYP2C19) small molecule antagonists: luciferase reporter qHTS assay (AID 1671197); further: nearly all actives have a fitted effect of over 65% in size; on activity change, negative = inhibition: series mostly up to about 120 µM
# Summary of the method: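 Enzyme-substrate mix with proluciferin substrate (P450-Glo CYP2C19 system) preincubated with compounds 10 min at room temperature; NADPH regeneration solution added, 37C for 1 h; detection reagent stops reaction, luminescence read after 20 min. Ketoconazole positive control.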
# Potency means the concentration at half of the fitted maximal effect.
# Sequence of Cytochrome P450 2C19 (Homo sapiens) (P33261 whole entry, looked up): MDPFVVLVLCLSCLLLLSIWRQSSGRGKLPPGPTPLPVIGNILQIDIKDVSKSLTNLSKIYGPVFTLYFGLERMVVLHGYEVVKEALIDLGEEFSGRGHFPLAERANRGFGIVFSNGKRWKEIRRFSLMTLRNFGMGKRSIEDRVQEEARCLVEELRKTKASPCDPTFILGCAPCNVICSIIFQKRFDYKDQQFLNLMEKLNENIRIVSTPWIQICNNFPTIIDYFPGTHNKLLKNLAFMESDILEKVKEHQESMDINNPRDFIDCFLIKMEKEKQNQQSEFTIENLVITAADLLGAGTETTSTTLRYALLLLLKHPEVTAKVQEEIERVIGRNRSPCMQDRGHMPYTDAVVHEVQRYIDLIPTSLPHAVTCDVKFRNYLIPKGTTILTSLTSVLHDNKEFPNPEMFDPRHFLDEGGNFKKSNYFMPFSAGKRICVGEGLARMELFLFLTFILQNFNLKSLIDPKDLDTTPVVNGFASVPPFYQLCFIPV
# Sequence of Cytochrome P450 1A2 (Homo sapiens) (P05177 whole entry, looked up): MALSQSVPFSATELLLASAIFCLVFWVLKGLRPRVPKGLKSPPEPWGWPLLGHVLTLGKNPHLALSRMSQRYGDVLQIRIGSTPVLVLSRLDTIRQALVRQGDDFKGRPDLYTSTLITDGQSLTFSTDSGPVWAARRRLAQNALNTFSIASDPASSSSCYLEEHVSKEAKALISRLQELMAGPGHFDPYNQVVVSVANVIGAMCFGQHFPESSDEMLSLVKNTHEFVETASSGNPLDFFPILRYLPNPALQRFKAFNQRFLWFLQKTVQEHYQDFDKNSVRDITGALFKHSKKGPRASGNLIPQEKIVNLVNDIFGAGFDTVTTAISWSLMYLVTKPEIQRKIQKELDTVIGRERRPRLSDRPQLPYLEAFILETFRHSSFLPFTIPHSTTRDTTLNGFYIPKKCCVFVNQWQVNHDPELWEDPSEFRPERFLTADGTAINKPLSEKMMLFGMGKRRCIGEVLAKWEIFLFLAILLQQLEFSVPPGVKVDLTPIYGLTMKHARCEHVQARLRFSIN
# Sequence of Cytochrome P450 3A4 (Homo sapiens) (P08684 whole entry, looked up): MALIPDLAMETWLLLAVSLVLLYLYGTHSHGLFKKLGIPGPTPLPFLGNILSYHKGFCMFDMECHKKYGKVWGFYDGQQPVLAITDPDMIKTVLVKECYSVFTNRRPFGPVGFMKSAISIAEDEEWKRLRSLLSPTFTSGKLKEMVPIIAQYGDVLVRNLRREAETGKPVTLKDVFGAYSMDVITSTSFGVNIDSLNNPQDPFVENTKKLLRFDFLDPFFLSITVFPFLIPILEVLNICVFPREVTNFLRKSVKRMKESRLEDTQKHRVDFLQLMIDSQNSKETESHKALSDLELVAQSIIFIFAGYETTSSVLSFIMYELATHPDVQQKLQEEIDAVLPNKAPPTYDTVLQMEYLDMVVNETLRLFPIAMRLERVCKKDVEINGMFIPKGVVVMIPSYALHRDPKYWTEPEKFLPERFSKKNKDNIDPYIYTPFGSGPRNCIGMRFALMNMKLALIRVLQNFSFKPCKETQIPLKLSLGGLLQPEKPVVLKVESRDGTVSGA
# Sequence of Voltage-gated inwardly rectifying potassium channel KCNH2 (Homo sapiens) (Q12809 whole entry, looked up): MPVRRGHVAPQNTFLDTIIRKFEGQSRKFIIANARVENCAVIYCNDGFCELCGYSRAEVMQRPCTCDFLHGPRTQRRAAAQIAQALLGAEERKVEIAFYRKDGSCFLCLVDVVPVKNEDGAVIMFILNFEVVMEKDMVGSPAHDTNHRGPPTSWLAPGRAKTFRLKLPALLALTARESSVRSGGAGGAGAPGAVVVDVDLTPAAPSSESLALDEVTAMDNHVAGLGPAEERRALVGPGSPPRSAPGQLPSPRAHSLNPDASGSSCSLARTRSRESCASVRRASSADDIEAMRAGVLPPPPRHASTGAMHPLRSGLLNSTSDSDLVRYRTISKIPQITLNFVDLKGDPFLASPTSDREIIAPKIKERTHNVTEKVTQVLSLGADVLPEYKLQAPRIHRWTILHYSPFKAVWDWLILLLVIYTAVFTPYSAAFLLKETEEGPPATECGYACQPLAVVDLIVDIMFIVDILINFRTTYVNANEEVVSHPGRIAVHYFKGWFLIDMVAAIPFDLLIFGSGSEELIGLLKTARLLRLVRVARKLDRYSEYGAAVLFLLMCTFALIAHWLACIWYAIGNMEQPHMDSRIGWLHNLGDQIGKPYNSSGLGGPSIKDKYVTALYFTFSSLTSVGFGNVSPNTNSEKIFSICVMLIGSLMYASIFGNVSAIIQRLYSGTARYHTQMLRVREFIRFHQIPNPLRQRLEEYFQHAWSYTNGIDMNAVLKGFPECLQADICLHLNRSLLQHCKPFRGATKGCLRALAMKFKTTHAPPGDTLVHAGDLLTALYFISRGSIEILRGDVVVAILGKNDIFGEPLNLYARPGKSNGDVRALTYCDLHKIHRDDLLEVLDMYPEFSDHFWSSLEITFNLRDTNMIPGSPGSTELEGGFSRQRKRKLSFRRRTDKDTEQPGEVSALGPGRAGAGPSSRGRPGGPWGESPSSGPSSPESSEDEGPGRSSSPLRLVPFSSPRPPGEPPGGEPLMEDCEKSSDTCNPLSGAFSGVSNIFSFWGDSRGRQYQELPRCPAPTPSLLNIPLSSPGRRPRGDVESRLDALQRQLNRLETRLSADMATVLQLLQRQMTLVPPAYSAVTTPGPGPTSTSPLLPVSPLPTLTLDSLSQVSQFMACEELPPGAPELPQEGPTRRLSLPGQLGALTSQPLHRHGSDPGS
# Sequence of Cytochrome P450 2C9 (Homo sapiens) (P11712 whole entry, looked up): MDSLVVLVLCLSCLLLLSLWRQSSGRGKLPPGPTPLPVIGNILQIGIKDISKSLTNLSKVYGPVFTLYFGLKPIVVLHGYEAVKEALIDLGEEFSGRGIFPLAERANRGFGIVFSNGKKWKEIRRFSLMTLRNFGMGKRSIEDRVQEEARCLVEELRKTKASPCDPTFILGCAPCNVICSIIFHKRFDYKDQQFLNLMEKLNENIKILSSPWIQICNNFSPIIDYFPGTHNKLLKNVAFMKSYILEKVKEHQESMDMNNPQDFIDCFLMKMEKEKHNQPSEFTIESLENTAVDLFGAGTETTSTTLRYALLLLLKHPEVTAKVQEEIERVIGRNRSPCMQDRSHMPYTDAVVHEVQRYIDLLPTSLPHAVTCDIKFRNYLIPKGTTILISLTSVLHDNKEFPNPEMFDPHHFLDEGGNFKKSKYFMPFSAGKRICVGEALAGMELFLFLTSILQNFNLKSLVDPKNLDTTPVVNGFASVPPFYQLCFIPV
compound,measurement,setting,value
C=C(C)C(=O)OCCO,Potency,[1],inactive
same,Potency,[2],inactive
same,Potency,[3],inactive
same,Potency,[4],inactive
CCCCCCCCCCCCCCCCOS(=O)(=O)O,Potency,[5],inactive
same,Potency,[2],inactive
same,Potency,[4],inactive
O=C(O)C(S)C(S)C(=O)O (stereo unspecified),Potency,[5],inactive
same,Potency,[2],inactive
same,Potency,[3],inactive
same,Potency,[4],inactive
O=C(O)CNCC(=O)O,"activity change, negative = inhibition",[1],-0.595% [at 10.5 µM]
same,"activity change, negative = inhibition",[2],-1.26% [at 10.5 µM]
same,"activity change, negative = inhibition",[3],4.26% [at 6.97 µM]
same,"activity change, negative = inhibition",[4],0.283% [at 10.5 µM]
O=C(O)c1ccccc1Cl,Potency,[5],inactive
same,Potency,[2],inactive
same,Potency,[3],inactive
same,Potency,[4],inactive
CCCOC(C(=O)OC1CCN(C)CC1)(c1ccccc1)c1ccccc1,Potency,[1],inactive
same,Potency,[2],inactive
Nc1cccc(S(=O)(=O)c2cccc(N)c2)c1,Potency,[5],35.6 µM (active)
same,Potency,[2],inactive
same,Potency,[3],inactive
same,Potency,[4],10 µM (active)
CCOC(=O)C1=C[C@]2(CC)CCCN3CCc4c(n1c1ccccc41)[C@@H]32,Potency,[5],inactive
same,Potency,[2],inactive
same,Potency,[3],0.151 µM (active)
c1ccc(C(O[C@H]2CCCN(CCc3ccc4c(c3)OCO4)C2)c2ccccc2)cc1,Potency,[1],15.5 µM (active)
same,Potency,[2],30.9 µM (active)
CCCCNc1ccc(C(=O)OCCOCCOCCOCCOCCOCCOCCOCCOCCOC)cc1,Potency,[1],12.3 µM (active)
same,Potency,[2],inactive
CN(Cc1ccc(C(C)(C)C)cc1)Cc1cccc2ccccc12,Potency,[5],8.71 µM (active)
same,Potency,[3],19 µM (active)
same,Potency,[4],inactive
Nc1ccc(S(=O)(=O)Nc2ccccc2)cc1,Potency,[1],inactive
same,Potency,[2],inactive
CCC(CC)Nc1ccc(C)c(C)c1,Potency,[5],7.1 µM (active)
same,Potency,[2],5.64 µM (active)
same,Potency,[4],inactive
CCOC(=O)C(=O)CCc1ccccc1,Potency,[5],8.71 µM (active)
same,Potency,[2],inactive
same,Potency,[3],inactive
same,Potency,[4],inactive
CCC(C)c1cc(C(C)(C)C)c(O)c(C(C)(C)C)c1 (stereo unspecified),Potency,[5],inactive
same,Potency,[2],62.1 µM (active)
same,Potency,[4],19.6 µM (active)
Cc1ccc(C(C)OC(=O)C2(C)CCC(C(=O)O)C2(C)C)cc1 (stereo unspecified),Potency,[5],inactive
same,Potency,[2],inactive
same,Potency,[3],inactive
same,Potency,[4],inactive
O=C(O)c1ccc(-n2nc(-c3ccccc3O)nc2-c2ccccc2O)cc1,Potency,[5],inactive
same,Potency,[2],inactive
same,Potency,[3],inactive
same,Potency,[4],inactive
Cc1oc(-c2ccccc2)nc1CCOc1cccc2c1ccn2CCC(=O)O,Potency,[1],22.4 µM (active)
same,Potency,[2],inactive
same,Potency,[3],inactive
same,Potency,[4],inactive
CCCC(=O)Nc1ccc(O)c(C(C)=O)c1,Potency,[5],inactive
same,Potency,[2],9.77 µM (active)
same,Potency,[4],inactive
C=CC1CC2C=CC1C2 (stereo unspecified),Potency,[1],inactive
same,Potency,[2],inactive
same,Potency,[3],inactive
same,Potency,[4],inactive
O=C(OCCCCCCOC(=O)c1ccccc1)c1ccccc1,Potency,[1],7.96 µM (active)
same,Potency,[2],3.17 µM (active)
same,Potency,[3],inactive
same,Potency,[4],inactive
Cc1cc(C(=O)O)ccc1[N+](=O)[O-],Potency,[1],inactive
same,Potency,[2],40 µM (active)
same,Potency,[3],inactive
same,Potency,[4],inactive
CCCCCCCCCCCCCCOS(=O)(=O)O,Potency,[5],inactive
same,Potency,[2],inactive
same,Potency,[3],inactive
same,Potency,[4],inactive
CCN(CC)CCOC(=O)C(c1ccccc1)C1CCCCC1 (stereo unspecified),Potency,[1],inactive
same,Potency,[2],3.63 µM (active)
same,Potency,[3],6.01 µM (active)
c1ccc(-c2ccccn2)nc1,Potency,[5],inactive
same,Potency,[2],71 µM (active)
same,Potency,[3],inactive
same,Potency,[4],inactive
C=C(C)C(=O)OCCOCC,Potency,[5],80 µM (active)
same,Potency,[2],40.1 µM (active)
same,Potency,[3],inactive
same,Potency,[4],inactive
Nc1cccc([N+](=O)[O-])c1,Potency,[5],69.5 µM (active)
same,Potency,[2],39.1 µM (active)
same,Potency,[4],inactive
CN(C)CCOC(c1ccccc1)c1ccc(Br)cc1 (stereo unspecified),Potency,[5],13.8 µM (active)
same,Potency,[2],17.4 µM (active)
same,Potency,[4],inactive
C[Si](C)(CCCN)O[Si](C)(C)CCCN,Potency,[5],39.9 µM (active)
same,Potency,[2],25.2 µM (active)
same,Potency,[4],2.52 µM (active)
CC[N+](C)(CC)CCOC(=O)C(O)(c1ccccc1)C1CCCCC1 (stereo unspecified),Potency,[1],inactive
same,Potency,[2],inactive
C[N+]1(CC2COC(c3ccccc3)(C3CCCCC3)O2)CCCCC1 (stereo unspecified),Potency,[5],inactive
same,Potency,[2],inactive
same,Potency,[3],15.1 µM (active)
same,Potency,[4],3.89 µM (active)
CCC(=O)O[C@]1(C(=O)CCl)[C@@H](C)C[C@H]2[C@@H]3CCC4=CC(=O)C=C[C@]4(C)[C@@]3(F)[C@@H](O)C[C@@]21C,Potency,[1],30.9 µM (active)
same,Potency,[2],inactive
same,Potency,[3],inactive
O=C(O)c1ccc(S(=O)(=O)O)cc1C(=O)O,Potency,[1],inactive
same,Potency,[2],inactive
same,Potency,[3],inactive
same,Potency,[4],inactive
